Source: PubChem BioAssay (National Center for Advancing Translational Sciences (NCATS))
SMN2 splice enh – increases expression of the SMN2 splice variant | HEK293 SMN2-luciferase splicing reporter, luminescence, 30-36 h | Potency, µM (top dose mostly 46.1 µM), without a hit: top-dose activity change, positive = activation, usual class: activators | 2.8% of 210,000 active; also: % of control where 0% means no effect; nearly all actives have a fitted effect of over 55% in size
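HEK293 cells carry an SMN2 […]–luciferase reporter in which exon 7 inclusion puts luciferase in frame. Cells were plated 10-12 h before compound addition, then incubated 30-36 h at 37C. ONE-Glo luminescence was read; sodium butyrate at 4.5 mM final served as control.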
FLuc counter – counter-screen for miR-21 project: firefly luciferase inhibitors or activators | 6.9% of 360,000 active | AID 588342 | P08659 | Potency, µM (series often up to 57.5 µM), for inactives: at the top dose activity change, negative = inhibition, actives largely listed as inhibitors | purified FLuc, Km substrates, luminescence inhibition;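 also: plate controls were vehicle for no effect and reference inhibitor for full effect; nearly all actives have a fitted effect of over 55% in size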
Target sequence (P08659 whole entry, looked up): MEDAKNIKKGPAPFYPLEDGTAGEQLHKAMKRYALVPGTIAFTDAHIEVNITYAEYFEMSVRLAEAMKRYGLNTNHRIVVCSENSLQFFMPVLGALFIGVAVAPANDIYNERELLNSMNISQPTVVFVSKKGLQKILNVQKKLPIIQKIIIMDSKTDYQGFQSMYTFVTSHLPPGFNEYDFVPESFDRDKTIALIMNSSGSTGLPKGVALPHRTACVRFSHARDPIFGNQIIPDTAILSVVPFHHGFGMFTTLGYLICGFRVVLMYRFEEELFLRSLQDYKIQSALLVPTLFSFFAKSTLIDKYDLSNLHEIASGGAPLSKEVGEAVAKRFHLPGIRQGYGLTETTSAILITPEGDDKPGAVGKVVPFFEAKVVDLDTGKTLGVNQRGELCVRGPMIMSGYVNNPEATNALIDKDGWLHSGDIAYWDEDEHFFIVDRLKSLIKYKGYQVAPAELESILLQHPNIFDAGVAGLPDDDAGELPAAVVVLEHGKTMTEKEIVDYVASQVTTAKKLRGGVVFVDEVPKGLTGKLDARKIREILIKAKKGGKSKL
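Purified P. pyralis luciferase (10nM final) with 10uM D-luciferin and 10uM ATP (Km levels) in 50mM Tris acetate pH 7.5, 10mM Mg acetate, 0.01% Tween-20, 0.05% BSA; qHTS 6-point titration, ~60 µM downward; luminescence read.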
ELG1 DNA repair – inhibitors of ELG1-dependent DNA repair in HEK293T cells | Potency, µM (highest dose often 46.1 µM), without a hit: at the top dose activity change, negative = inhibition, actives largely listed as inhibitors | HEK293T ELG1-luciferase reporter, luminescence, 16 h; DNA damage induced by 5-fluorouridine | 2.3% of 330,000 active | AID 504467; also: % is scaled to controls: 0 for no effect and ±100 for the full control effect; nearly all actives have a fitted effect of over 55% in size
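HEK293T cells expressing luciferase-tagged ELG1 (2,000/well) received 5-Fluorouridine plus compound or DMSO for 16 hr at 37 °C. Luciferase was read by ONE-Glo luminescence after 30 min at room temperature.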
Rab9 promoter act – activates the Rab9 promoter; Huh7 Rab9 promoter-luciferase reporter, luminescence, 24 h; Potency, µM (series often up to 9.22 µM), inactives show at the top dose activation, negative = inhibition, actives largely listed as activators; AID 485297; 2.8% of 320,000 active; also: % of control where 0% means no effect; nearly all actives have a fitted effect of over 60% in size
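Promoter activation is measured as luciferase luminescence in Huh7 cells stably transfected with a Rab9 promoter–luciferase construct, following 24 h compound exposure at 37 °C and 10 min reagent incubation at ambient temperature.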
NPC1 promoter act – activators of NPC1 promoter. 2.4% of 320,000 active. Huh7 NPC1 promoter luciferase reporter, 24 h. Potency, µM (doses to about 9.22 µM), inactives show top-dose activation, usual class: activators; also: % of control where 0% means no effect; nearly all actives have a fitted effect of over 60% in size
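Stably transfected Huh7 (NPC1 promoter→luciferase), 1500 cells/well in Opti-MEM + 10% FBS, 2 h settle, then compound 24 h at 37 °C. Luminescence after 10 min with Amplite reagent.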
ELG1 genotoxic – inducers of genotoxicity in HEK293T ELG1-luciferase cells; 1.3% of 330,000 active; HEK293T ELG1-luciferase reporter, luminescence, 16 h; Potency, µM (doses to about 46 µM), for inactives: at the top dose activity change, positive = activation, actives largely listed as activators; also: % of control where 0% means no effect; nearly all actives have a fitted effect of over 60% in size
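Luminescence read-out: rising ELG1-luciferase signal, reflecting elevated ELG1 protein under genetic stress, flags genotoxic compounds. Cells were treated for 16 hr at 37 °C before ONE-Glo detection.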
Active calls of the source: *; ? = inconclusive; / = not tested or not shown; [ ] = remark or other dose. The list is not random: actives were taken first. Their share in the collection is about 9.3%. Calls follow the shape of the dose curve; as a rule, active = well fitted curve in the direction sought with a large enough effect; inconclusive = small, poorly fitted or top-dose-only effect, or another doubt; inactive = no such curve, though single readings can be large; an effect the other way counts as inactive or inconclusive. Potency is read from the fitted curve at half-maximal effect.

SMILES	SMN2 splice enh	FLuc counter	ELG1 DNA repair	Rab9 promoter act	NPC1 promoter act	ELG1 genotoxic
O=C(NC(=S)NC1CCCCC1)c1ccc(F)cc1	/	?	?	4µM*	?	?
CCOC(=O)c1c(N)sc(C(O)(C(F)(F)F)C(F)(F)F)c1-c1ccccc1	-26%	0%	?	0%	-1%	12%
Cc1ccc(Nc2c(-c3cccnc3)nc3ccc(Cl)cn23)cc1	-8%	5%	/	/	/	/
COc1ccc(C(=O)N/N=C/c2ccc(OC)c(COc3ccc(F)cc3)c2)cc1	/	-8%	15µM*	-2%	-6%	-22%
COc1ccc(NC(=O)c2cc(C3CC3)on2)c(OC)c1	20µM*	?	?	?	?	18µM*
O=C(CCCCCn1c(SCc2ccncc2)nc2ccccc2c1=O)NCc1ccco1	22%	3%	18µM*	0%	-4%	0%
Nc1ccc(Nc2nc3ccccc3[nH]2)cc1	/	-22%	-14%	3%	2%	0%
COc1cc(OC)c(C(=O)O/N=C(\N)c2cccc(C)c2)cc1OC	/	?	13%	1%[1.84 µM]	4%	6%
COc1ccc(N2CCN(C(CNC(=O)CC(C)C)c3ccc4c(c3)OCO4)CC2)cc1 (configuration not stated)	/	5%	/	/	/	/
CC(=O)c1ccc(OCc2cc(C(=O)N3CCC(c4ccncc4)CC3)no2)cc1	/	0%	0%	-16%	-14%	9%
COc1ccc(C)cc1-n1nnnc1SCC1CCCO1 (configuration not stated)	-7%	0%	4%	-6%	1%	1%
COC(=O)c1cc(S(=O)(=O)N2CCN(c3ccc([N+](=O)[O-])cc3)CC2)c[nH]1	/	1%	16µM*	8%	-2%	-4%
Cc1ccc(Nc2nc(N)nc(CC#N)n2)cc1	18µM*	11µM*	?	?	?	18µM*
COc1ccccc1NC(=O)COC(=O)/C=C/c1ccc2c(c1)OCO2	-1%	11µM*	?	12%	11%	?
O=C(c1cc2c(=O)n3ccccc3nc2s1)N1CCN(c2cccc(Cl)c2)CC1	/	2%	?	-1%	-2%	?
COc1cccc(-c2noc(C3CCCN(C(=O)c4cccc(F)c4)C3)n2)c1 (configuration not stated)	/	-15%	-28%	5%	14%	1%
COCCN1CCN(C(=O)c2cc(COc3ccc(Cl)cc3OC)on2)CC1	/	11µM*	?	3.2µM*	?	21µM*
CC(=O)c1sc(-c2ccccc2)cc1N	/	?	7%	12%	-5%	10%
CCOC(=O)C1CCN(C(=O)/C=C/c2ccc(OC)cc2)CC1	6.3µM*	7.6µM*	?	0.32µM*	0.71µM*	4.1µM*
Clc1ccc2oc(-c3cccnc3)nc2c1	-2%	15µM*	?	?	?	9%
c1ccc(COc2ccc3nocc3c2)cc1	/	7.6µM*	?	2µM*	3.2µM*	?
Cc1ccc(NC(=O)CN(C)C(=O)CNC(=O)c2sc3ccccc3c2Cl)cc1	/	2.7µM*	?	25%	?	16µM*
Cc1oc(C(=O)O)cc1COc1ccc2c3c(c(=O)oc2c1C)CCC3	?	27µM*	?	?	19%	?
c1ccc(CCc2cn(C[C@H]3CC[C@@H]([C@@H]4CC[C@H](Cn5cc(CCc6ccccc6)nn5)O4)O3)nn2)cc1	/	4%	?	-4%	2%	-2%
CSc1ccccc1-c1nnc(-c2ccc(Cl)c(Cl)c2)o1	12%	7.6µM*	?	?	?	?
SMILES	SMN2 splice enh	FLuc counter	ELG1 DNA repair	Rab9 promoter act	NPC1 promoter act	ELG1 genotoxic
Cc1cccc(N2CCN(C(=O)c3cccc(N4CCCC4=O)c3)CC2)c1C	/	4%	?	-5%	-3%	-10%
CCC1CN(C(=O)N2CCC(C(=O)NCc3cccc(OC)c3OC)CC2)c2cc(C)ccc2O1 (configuration not stated)	/	2%	15µM*	0%	-4%	-11%
Cc1c(CC(=O)O)c(=O)oc2c(C)c3occ(-c4ccc(F)cc4)c3cc12	/	2%	12%	2%	-2%	-1%
C=CCNC(=S)N/N=C/c1ccc(-c2cc(Cl)ccc2Cl)o1	/	2%	-1%	-2%	-2%	12%
CCOCCn1c(=NC(=O)c2ccc(S(=O)(=O)N3CCOCC3)cc2)sc2cc(S(N)(=O)=O)ccc21	/	-1%	18µM*	3%	-5%	-20%
O=C(NC(=S)Nc1ccc2c(c1)OCCO2)c1ccccc1	7.1µM*	1.2µM*	?	0.89µM*	0.63µM*	?
C=CCn1c(=O)[nH]c2cc(C(=O)N3CCN(c4cccc(Cl)c4)CC3)ccc2c1=O	-44%	3%	?	-10%	0%	-9%
CSc1sccc1/C=N/O	/	5%	0%	1%	-1%	-5%
Cc1sc(=NC(=O)c2ccco2)n(C)c1-c1ccc(Cl)cc1	24%	5.4µM*	?	2.8µM*	2.5µM*	11%
COc1ccc(OCC(=O)Nc2ccc(S(=O)(=O)Nc3cc(C)nc(C)n3)cc2)cc1	18%	0%	?	2%	8%	2%
COCCn1c(C)cc(/C=C2/SC(=O)N(CC(=O)N3CCCC3)C2=O)c1C	/	19µM*	20%	16%	2%	17%
O=C(CSc1nc(-c2ccccc2)cn1-c1ccccc1)Nc1ccccc1	/	-11%	/	/	/	/
Cc1ccccc1Nc1c(-c2c[nH]c3ccccc23)nc2ccc(Cl)cn12	18%	-9%	/	/	/	/
COc1cc2cc(C(=O)N/N=C/c3ccccc3Cl)[nH]c2cc1OC	/	17µM*	?	-3%	-4%	-5%
COc1ccc(/C=N\NC(=O)c2ccc([N+](=O)[O-])c(C)c2)cc1COc1ccccc1C(N)=O	/	-1%	?	0%	-11%	-19%
O=C(NNc1nc2c(F)cc(F)cc2s1)c1ccccc1	22%	4%	15%	-3%	-1%	-1%
O=C(NNc1nc2c(F)cccc2s1)C1=COCCO1	3%	1%	14%	3%	0%	1%
CCc1nnc2n1N=C(c1ccc(Cl)cc1Cl)CS2	/	0%	19%	1%	-4%	7%
Cc1ccc(Nc2nc(C)cs2)cc1	8.9µM*	13µM*	?	?	?	21µM*
Cc1nc(C)c(-c2csc(Nc3ccc(F)cc3)n2)s1	-19%	?	?	?	12%	23%
COc1ccc(/C=C/C(=O)Nc2ccc(S(=O)(=O)N3CCOCC3)cc2)c(OC)c1	/	?	23µM*	-8%	-3%	-8%
c1ccc(Nc2nnc(-c3cccc4ccccc34)o2)cc1	/	2.1µM*	?	?	-5%	?
